Screens as filed in PubChem.
Rows were chosen to be rich in hits. Some 1.5% of all compounds tested hit in one or more screens of this group.
VHR inh abs = VHR1 phosphatase inhibitors, primary screen, biochemical, absorbance, uHTS; inhibition, % at 13.3 µM; Dual specificity protein phosphatase 3 (Homo sapiens), P51452; recombinant VHR phosphatase, pNPP absorbance; hit rate 0.52% among 290,000; in the data active = inhibition above about 50%
SARS 3CLpro inh = SARS-CoV 3CLpro protease inhibitors, primary screen, biochemical, quenched FRET; inhibition, % at 6 µM; recombinant SARS-CoV 3CLpro, quenched FRET peptide cleavage; AID 1706, 2009; hit rate 0.14% among 290,000; in the data active = inhibition above about 12%
CCHF vOTU inh-1 = CCHFV vOTU protease inhibitors, primary screen, biochemical, Pep-AMC substrate, fluorescence | inhibition, % at 11.5 µM | hit rate 0.55% among 370,000 | Crimean-Congo hemorrhagic fever virus L polyprotein viral ovarian tumor (vOTU) protease …; note: 0% = vehicle wells with enzyme and 100% = no enzyme wells
RecA splice inh = Mtb RecA intein splicing inhibitors, primary screen, biochemical, fluorescence, HTS | Protein RecA (Mycobacterium tuberculosis (strain ATCC 25618 / H37Rv)), P9WHJ3 | inhibition, % (no concentration beside the values) | AID 2221, 2009 | hit rate 0.75% among 290,000 | cell-free RecA intein splicing; in the data active = inhibition above about 30%;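 note: 0% = vehicle wells and 100% = reference inhibitor control wells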
Target sequence (P9WHJ3 whole entry, looked up, canonical isoform): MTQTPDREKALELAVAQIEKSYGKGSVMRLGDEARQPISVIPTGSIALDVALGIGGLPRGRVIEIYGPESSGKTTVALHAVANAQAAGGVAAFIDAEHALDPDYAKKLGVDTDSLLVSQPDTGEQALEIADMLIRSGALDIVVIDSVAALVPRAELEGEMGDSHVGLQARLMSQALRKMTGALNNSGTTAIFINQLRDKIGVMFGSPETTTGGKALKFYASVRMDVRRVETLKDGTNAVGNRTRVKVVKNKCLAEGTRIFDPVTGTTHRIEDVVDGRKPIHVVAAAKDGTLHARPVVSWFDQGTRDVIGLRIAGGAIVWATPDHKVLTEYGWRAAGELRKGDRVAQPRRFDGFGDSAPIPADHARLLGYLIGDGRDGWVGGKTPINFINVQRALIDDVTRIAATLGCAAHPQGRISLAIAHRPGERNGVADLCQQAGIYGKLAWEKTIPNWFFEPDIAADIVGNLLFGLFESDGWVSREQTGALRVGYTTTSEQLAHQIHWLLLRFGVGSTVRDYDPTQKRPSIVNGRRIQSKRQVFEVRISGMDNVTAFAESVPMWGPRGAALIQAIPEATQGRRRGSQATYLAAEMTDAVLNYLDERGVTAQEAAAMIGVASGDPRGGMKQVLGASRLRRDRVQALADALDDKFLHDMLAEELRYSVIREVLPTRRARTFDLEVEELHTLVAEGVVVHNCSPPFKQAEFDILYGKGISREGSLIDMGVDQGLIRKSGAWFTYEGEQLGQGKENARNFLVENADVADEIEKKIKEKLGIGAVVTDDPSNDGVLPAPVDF
CCHF vOTU inh-2 = CCHFV vOTU protease inhibitors, confirmation, biochemical, Pep-AMC substrate, fluorescence | hit rate 17% among 1,900 | inhibition, % at 11.5 µM | AID 686976, 2013 | Recombinant CCHFV vOTU | shares compounds with CCHF vOTU inh-1
An asterisk follows results filed as active; / = no result shown; ! = not active in a repeat. Cut-off read from the data, not from the text of the source, unless noted: active = inhibition above about 30%; inactive = the rest.

SMILES	VHR inh abs	SARS 3CLpro inh	CCHF vOTU inh-1	RecA splice inh	CCHF vOTU inh-2
CCOc1cc(/C=N/Nc2ncnc(Cl)c2N)ccc1O	-4	-1	6	-6	/
Cn1c(C(C)(O)C(O)c2ccccc2)nc2ccccc21 (stereo not given)	7	-3	/	-2	/
Cc1ccc(O)c(C(=O)c2cnc3c(c2)COc2ccc(C)cc2-3)c1	0	4	2	2	/
CCOC(=O)C1(CCc2ccccc2)CCN(C(=O)c2occc2C)CC1	5	0	32*	8	-8
Cc1ccccc1-n1c(/C=C/c2ccccn2)nc2ccccc2c1=O	23	-1	32*	-6	0
O=C(c1ccco1)[C@@H]1[C@@H]2C(=O)N(c3ccc(F)cc3)C(=O)[C@@H]2C2c3ccccc3C=CN21 (stereo not given in full)	25	-7	86*	-3	40*
O=C(CCN1C(=O)/C(=C\c2ccco2)SC1=S)Nc1ccc(C(=O)O)c(O)c1	-9	7	34*	26	6
CSc1ccc(/C=N\Nc2nncn2N)cc1	-24	0	101*	-2	-7
O=C1C(Cl)=C(NCCN2CCOCC2)C(=O)c2ccccc21	22	1	43*	16	62*
O=C(O)CC1(CC(=O)Nc2ccccc2C(=O)c2ccccc2)CCCC1	-24	2	14	0	/
Cc1ccc(C(=O)NN=C2CCCCCC2)s1	44	6	15	0	/
O=S(=O)(Nc1cc(F)ccc1F)c1cccc2nsnc12	30	4	3	-1	/
COc1ccc(N2CCN(C(=O)COC(=O)CCc3ccccc3OC)CC2)cc1	/	/	9	-3	/
CCCCNC(=S)NNC(=O)c1cc(-c2cccnc2)nc2ccccc12	45	-2	35*	2	-9
CCN1C(=O)/C(=C/c2ccc(C)s2)NC1=S	-6	2	31*	1	-14
O=S(=O)(c1cccc2cccnc12)N1CCC(c2cn3ccccc3n2)CC1	/	/	-9	/	/
Oc1ccc(/C=N\Nc2cc(N3CCOCC3)nc(N3CCOCC3)n2)c(O)c1	-2	0	42*	-3	2
COC(=O)c1cc(OC)c(OC)cc1NC(=O)CSc1ccccc1	-8	-1	0	2	/
COc1ccc2c(c1)CCc1sc(NC(=O)c3ccco3)nc1-2	21	2	/	18	/
Cc1cc(C)c(NS(=O)(=O)c2ccc(NC(=O)/C=C/C(=O)O)cc2)c(C)c1	-1	2	15	8	/
Cc1ccc(N2CC(C(=O)OCC(=O)Nc3c(C)cccc3C)CC2=O)cc1 (stereo not given)	/	/	7	/	/
CCOc1ccc(NC(=O)COC(=O)CN2CCCCCC2=O)cc1	/	/	12	/	/
COc1cc(CCNC2=CC(=O)c3ncccc3C2=O)ccc1O	/	/	74*	/	78*
O=C1CC(N2CCN(c3ccccn3)CC2)C(=O)N1CC(c1ccccc1)c1ccccc1 (stereo not given)	4	-1	38*	1	-9
Cc1cccc(C)c1NC(=O)C(c1ccc(-c2ccccc2)cc1)n1c(=O)c(-c2ccco2)nc2ccccc21 (stereo not given)	/	/	33*	/	-2
SMILES	VHR inh abs	SARS 3CLpro inh	CCHF vOTU inh-1	RecA splice inh	CCHF vOTU inh-2
COc1ccc(-n2[nH]c(C)cc2=O)cc1	21	-3	33*	-2	-27
CCC(C)NC(=O)c1cc(S(=O)(=O)N2CCCCC2)c[nH]1 (stereo not given)	2	1	6	0	/
CCc1nnc(N/N=C/c2cc(C)c(C)cc2C)n1N	-3	-3	74*	-5	-21
O=C(CCN1C(=O)/C(=C/c2ccco2)SC1=S)Nc1ccc(C(=O)O)c(O)c1	-7	-2	14	27	/
C=CC[C@@H](Cc1ccc(F)cc1)C(=O)OC[C@H]1CCCN1C(=O)[C@@H](CC=C)CC(=O)N(CCO)Cc1ccccc1	/	/	31*	/	5
Cc1ccc(-n2nc(C)c3c2OC(N)=C(C#N)C3c2ccncc2)cc1 (stereo not given)	21	2	4	/	/
O=C(O)c1ccccc1NS(=O)(=O)c1ccc(N/N=C/c2ccc(O)c(O)c2)c([N+](=O)[O-])c1	/	/	42*	/	46*
Cc1ccc(S(=O)(=O)N2[C@@H](c3ccc(Cl)cc3)C(C(=O)O)=CC[C@H]2c2ccc(Cl)c(Cl)c2)cc1	/	/	33*	/	13
C=CC[C@@H](CC(=O)N(CCO)Cc1ccccc1)C(=O)N[C@H](COC(=O)[C@@H](CC=C)CC(=O)OC(C)(C)C)Cc1ccccc1	/	/	37*	/	21
Cc1cc(C)cc(C(=O)OCCN2CCN(C3CN(Cc4cn(Cc5ccccc5F)nn4)S(=O)(=O)C3)CC2)c1 (stereo not given)	/	/	1	/	/
CC(C)Oc1ccc(S(=O)(=O)N2CCOCC2)cc1NC(=O)CN1C(=O)c2ccccc2C1=O	/	/	36*	/	-20
CC[C@@H]1C=C(C(=O)O)[C@H](c2ccc(C)cc2)N1S(=O)(=O)c1ccc(C)cc1	/	/	-1	/	/
CCc1nnc(NS(=O)(=O)c2ccc(NC(=O)c3ccc([N+](=O)[O-])s3)cc2)s1	/	/	35*	/	12
COc1ccc(OC)c(S(=O)(=O)Nc2ccc(O)c3ccccc23)c1	-1	0	66*	/	-13
Cc1cccc(-c2nnc(SCC(=O)Nc3cccc4ccccc34)n2Cc2ccco2)c1	/	/	9	/	/
Oc1ccc2ccccc2c1C=NC12CN3CCN(CN(C3)C1)C2	23	1	72*	/	73*
CC1Cc2ccccc2N1CC(=O)NC(=O)NC1CCCCC1 (stereo not given)	21	11	31*	2	-13
Cn1c(N)c(C(=O)COC(=O)C2Cc3ccccc3CN2S(C)(=O)=O)c(=O)n(C)c1=O (stereo not given)	/	/	8	/	/
COc1ccc(N2CCN(C(=O)NC3CC(=O)N(c4ccc(OC)cc4)C3)CC2)cc1 (stereo not given)	10	-2	-3	-2	/
COc1ccc(Nc2ccccc2N)cc1	12	-2	-11	4	/
CCOC(=O)[C@]12CCC=C1N(Cc1ccc(Cl)cc1Cl)C(=O)[C@H](CC(=O)NCc1ccc(C)o1)C2	/	/	34*	/	-11
CNC(=O)NC(=O)COC(=O)c1n[nH]c2ccccc12	6	-1	-13	/	/
O=C(c1ccco1)N1CCN(C(=O)c2ccc(CS(=O)c3ccc(Cl)cc3)o2)CC1 (stereo not given)	15	1	39*	1	-8
Cc1ccc(/C=N/n2c(C)cc(C)c(C#N)c2=O)cc1	4	4	3	-3	/
CC(Sc1nnc(-c2ccco2)n1C)C(=O)Nc1nccs1 (stereo not given)	/	/	8	2	/
CCn1c(SCC(=O)NC2CCCC2)nnc1-c1ccco1	-3	0	5	0	/
